Assay results taken from PubChem BioAssay AID1159580 (chemical genetic matrix, 2015).
Among all 5,500 compounds or so, about 2,000 (36%) were called active. Roughly 18% stayed inconclusive and do not appear here. Cut-off read from the data, not from the text of the source: active = normalized growth mostly below about 0.91 (no sharp cut-off); inconclusive = no clear call, values can overlap the other calls; inactive = mostly above about 0.92. The list shows a part of the results.

Experiment: chemical genetic growth profiling, strain panel (AID 1159580);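 note: tested at 20 µM; growth read once vehicle control cultures reached saturation at 30 °C; 1 = growth at the plate median or of vehicle wells; lower values mean less growth of the strain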
Settings: growth OD

Measured: normalized growth

COC1C(O)C(O)C(O)[C@@H](O)C1O (some centres undefined)
inactive: S. cerevisiae deletion strains, locus YJR066W, strain TOR1, hits give low values 0.926 | S. cerevisiae deletion strains, locus YJR075W, strain HOC1, hits give low values 1.01 | S. cerevisiae deletion strains, locus YKL009W, strain mrt4, hits give low values 1.1 | S. cerevisiae deletion strains, locus YKL068W, hits give low values 1.01 | S. cerevisiae deletion strains, locus YKL085W, strain MDH1 (second series), hits give low values 1.02 | S. cerevisiae deletion strains, locus YKL085W, strain MDH1, hits give low values 1.02 | S. cerevisiae deletion strains, locus YKL160W, strain elf1, hits give low values 0.968 | S. cerevisiae deletion strains, locus YKL190W, strain CNB1, hits give low values 1.01 | S. cerevisiae deletion strains, locus YKR001C, strain vps1, hits give low values 1.05 | S. cerevisiae deletion strains, locus YKR026C, strain gcn3, hits give low values 0.978 | S. cerevisiae deletion strains, locus YKR091W, strain srl3, hits give low values 0.972 | S. cerevisiae deletion strains, locus YLL001W, strain dnm1, hits give low values 0.944 | S. cerevisiae deletion strains, locus YLL026W, hits give low values 0.992 | S. cerevisiae deletion strains, locus YLL041C, strain sdh2, hits give low values 0.978 | S. cerevisiae deletion strains, locus YLR027C, strain aat2, hits give low values 0.969 | S. cerevisiae deletion strains, locus YLR039C, strain RIC1, hits give low values 1.07 | S. cerevisiae deletion strains, locus YLR058C, strain SHM2, hits give low values 1.01 | S. cerevisiae deletion strains, locus YLR102C, strain apc9, hits give low values 1.02 | S. cerevisiae deletion strains, locus YLR113W, strain HOG1, hits give low values 0.97 | S. cerevisiae deletion strains, locus YLR221C, strain rsa3, hits give low values 0.965 | S. cerevisiae deletion strains, locus YLR258W, strain gsy2, hits give low values 0.979 | S. cerevisiae deletion strains, locus YLR262C, strain YPT6 (second series), hits give low values 0.971 | S. cerevisiae deletion strains, locus YLR262C, strain YPT6, hits give low values 1.03 | S. cerevisiae deletion strains, locus YLR268W, strain sec22, hits give low values 1.05 | S. cerevisiae deletion strains, locus YLR320W, strain mms22, hits give low values 0.963 | S. cerevisiae deletion strains, locus YLR330W, strain CHS5, hits give low values 1.01 | S. cerevisiae deletion strains, locus YLR342W, strain FKS1 (second series), hits give low values 1.08 | S. cerevisiae deletion strains, locus YLR342W, strain FKS1, hits give low values 0.973 | S. cerevisiae deletion strains, locus YLR357W, strain rsc2, hits give low values 0.959 | S. cerevisiae deletion strains, locus YLR370C, strain arc18, hits give low values 0.971 | S. cerevisiae deletion strains, locus YLR371W, strain rom2, hits give low values 1.02 | S. cerevisiae deletion strains, locus YLR384C, strain iki3, hits give low values 0.96 | S. cerevisiae deletion strains, locus YLR418C, strain cdc73, hits give low values 1.06 | S. cerevisiae deletion strains, locus YML016C, strain PPZ1, hits give low values 1.01 | S. cerevisiae deletion strains, locus YML032C, strain rad52, hits give low values 1.04 | S. cerevisiae deletion strains, locus YML120C, strain ndi1, hits give low values 0.97 | S. cerevisiae deletion strains, locus YML124C, strain tub3, hits give low values 1.02 | S. cerevisiae deletion strains, locus YMR058W, strain fet3, hits give low values 0.973 | S. cerevisiae deletion strains, locus YMR078C, strain ctf18, hits give low values 1.01 | S. cerevisiae deletion strains, locus YMR125W, strain sto1, hits give low values 0.958 | S. cerevisiae deletion strains, locus YMR129W, hits give low values 0.976 | S. cerevisiae deletion strains, locus YMR205C, strain PFK2, hits give low values 0.966 | S. cerevisiae deletion strains, locus YMR223W, strain ubp8, hits give low values 1 | S. cerevisiae deletion strains, locus YMR231W, strain pep5, hits give low values 0.971 | S. cerevisiae deletion strains, locus YMR263W, strain SAP30, hits give low values 0.997 | S. cerevisiae deletion strains, locus YMR307W, strain GAS1, hits give low values 1.05 | S. cerevisiae deletion strains, locus YNL067W, strain RPL9B, hits give low values 0.998 | S. cerevisiae deletion strains, locus YNL071W, strain lat1, hits give low values 0.973 | S. cerevisiae deletion strains, locus YNL128W, strain TEP1, hits give low values 1.03 | S. cerevisiae deletion strains, locus YNL183C, strain NPR1, hits give low values 0.962 | S. cerevisiae deletion strains, locus YNL209W, strain ssb2, hits give low values 0.987 | S. cerevisiae deletion strains, locus YNL233W, strain BNI4, hits give low values 1.01 | S. cerevisiae deletion strains, locus YNL248C, strain rpa49, hits give low values 0.976 | S. cerevisiae deletion strains, locus YNL250W, strain rad50, hits give low values 1.02 | S. cerevisiae deletion strains, locus YNL271C, strain bni1, hits give low values 1.01 | S. cerevisiae deletion strains, locus YNL298W, strain CLA4, hits give low values 1.03 | S. cerevisiae deletion strains, locus YNL307C, strain MCK1, hits give low values 1.02 | S. cerevisiae deletion strains, locus YNL322C, strain KRE1 (second series), hits give low values 0.97 | S. cerevisiae deletion strains, locus YNR049C, strain mso1, hits give low values 0.979 | S. cerevisiae deletion strains, locus YNR052C, strain pop2, hits give low values 1.01 | S. cerevisiae deletion strains, locus YOL012C, strain htz1 1.17 | S. cerevisiae deletion strains, locus YOL147C, strain pex11, hits give low values 1.01 | S. cerevisiae deletion strains, locus YOR001W, strain rrp6, hits give low values 0.995 | S. cerevisiae deletion strains, locus YOR061W, strain CKA2, hits give low values 1.02 | S. cerevisiae deletion strains, locus YOR069W, strain VPS5, hits give low values 1.01 | S. cerevisiae deletion strains, locus YOR070C, strain gyp1, hits give low values 1 | S. cerevisiae deletion strains, locus YOR080W, strain dia2, hits give low values 0.979 | S. cerevisiae deletion strains, locus YOR083W, strain WHI5, hits give low values 0.964 | S. cerevisiae deletion strains, locus YOR106W, strain vam3, hits give low values 0.96 | S. cerevisiae deletion strains, locus YOR136W, strain idh2, hits give low values 1.03 | S. cerevisiae deletion strains, locus YOR144C, strain elg1, hits give low values 1.01 | S. cerevisiae deletion strains, locus YOR184W, strain ser1, hits give low values 1.03 | S. cerevisiae deletion strains, locus YOR231W, strain MKK1, hits give low values 0.977 | S. cerevisiae deletion strains, locus YOR265W, strain rbl2, hits give low values 0.989 | S. cerevisiae deletion strains, locus YOR270C, strain vph1, hits give low values 0.985 | S. cerevisiae deletion strains, locus YOR290C, strain snf2, hits give low values 0.913 | S. cerevisiae deletion strains, locus YOR316C, strain cot1, hits give low values 1.02 | S. cerevisiae deletion strains, locus YPL051W, strain arl3, hits give low values 0.97 | S. cerevisiae deletion strains, locus YPL055C, strain LGE1, hits give low values 1.02 | S. cerevisiae deletion strains, locus YPL078C, strain atp4, hits give low values 0.965 | S. cerevisiae deletion strains, locus YPL106C, strain sse1, hits give low values 0.949 | S. cerevisiae deletion strains, locus YPL240C, strain hsp82, hits give low values 0.986 | S. cerevisiae deletion strains, locus YPL256C, strain CLN2, hits give low values 0.93 | S. cerevisiae deletion strains, locus YPR119W, strain clb2, hits give low values 1.02 | S. cerevisiae deletion strains, locus YPR141C, strain kar3, hits give low values 1.03 | S. cerevisiae deletion strains, locus YPR163C, strain tif3, hits give low values 1.02 | S. cerevisiae deletion strains, locus YPR167C, strain met16, hits give low values 1.05 | S. cerevisiae deletion strains, strain wtn01, hits give low values 1.06 | S. cerevisiae strains, strain wild type, hits give low values 1.01
